Source: PubChem (National Center for Advancing Translational Sciences (NCATS))
In the library only some 3.8% were active in any assay of this set; here they are far more common.
TrxR1 substrate: is turned over as a substrate by rat TrxR1. O89049. purified TrxR1 substrate turnover, NADPH consumption readout. Potency, µM (highest dose often 114 µM). 390,000 compounds, 0.01% hits; further: nearly all actives have a fitted effect of over 50% in size
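Rat TrxR1, dispensed at 90 nM, was prereduced with 400 uM NADPH (final) for 5 min at ~22 deg C, then incubated with compound 15 min before 400 uM selenite. A first-read NADPH fluorescence drop versus no-compound background flagged substrates.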
GCN5L2 inh: GCN5L2 (KAT2A) acetyltransferase inhibition; Q92830; GCN5L2 HAT assay, ThioGlo1 CoA-SH fluorescence; Potency, µM (top dose mostly 58.9 µM), hits mostly inhibitors; 390,000 compounds, 0.21% hits
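Enzyme at 20nM final was mixed with library compounds for 15 min at room temperature. Peptide H3(1-25) at 75uM, acetyl-CoA at 70uM and ThioGlo1 at 50uM were then added. Plates were read immediately and after 20 min (Ex340nm/Em540nm).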
GLS inh: glutaminase GLS (human) inhibition. O94925. GLS enzymatic activity, qHTS titration. Potency, µM (series often up to 45.5 µM), actives largely listed as inhibitors. 410,000 compounds, 0.21% hits. AID 624170
Target sequence (O94925 whole entry, looked up): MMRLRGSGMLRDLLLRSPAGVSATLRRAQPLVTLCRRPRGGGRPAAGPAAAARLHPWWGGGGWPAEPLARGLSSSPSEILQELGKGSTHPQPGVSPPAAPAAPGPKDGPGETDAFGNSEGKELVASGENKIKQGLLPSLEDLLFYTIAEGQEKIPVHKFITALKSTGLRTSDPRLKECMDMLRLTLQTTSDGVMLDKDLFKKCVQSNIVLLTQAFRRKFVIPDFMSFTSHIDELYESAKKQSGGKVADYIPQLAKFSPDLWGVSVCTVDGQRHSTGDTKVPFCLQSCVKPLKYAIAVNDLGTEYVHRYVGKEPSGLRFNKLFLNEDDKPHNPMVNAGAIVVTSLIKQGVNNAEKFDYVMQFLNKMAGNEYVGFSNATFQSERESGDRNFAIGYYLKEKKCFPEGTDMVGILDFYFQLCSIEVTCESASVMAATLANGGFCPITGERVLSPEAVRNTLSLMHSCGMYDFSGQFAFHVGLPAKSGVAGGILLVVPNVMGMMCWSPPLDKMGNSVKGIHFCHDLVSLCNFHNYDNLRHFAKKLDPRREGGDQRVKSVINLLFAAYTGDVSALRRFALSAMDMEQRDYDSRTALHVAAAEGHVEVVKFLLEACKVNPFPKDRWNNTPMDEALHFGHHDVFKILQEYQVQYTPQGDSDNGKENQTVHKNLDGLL
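hKGA in 45 mM KH2PO4 (pH 8.2), 0.02% Tween-20 with compound, then 1mM L-Glutamine (stock as added) plus glutamate oxidase/HRP/Amplex red coupling mix. Fluorescence read initially and after 30 min at RT; signal change reflects glutamate formation.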
Sfp inh: Sfp phosphopantetheinyl transferase inhibition; Q9F4F7; Biochemical Sfp PPTase activity, qHTS; Potency, µM, hits mostly inhibitors; 310,000 compounds, 3.5% hits; AID 1490;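 further: the enzyme is Sfp with the accession as filed and its product quenches rhodamine fluorescence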
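With Hepes-Na pH 7.6 buffer containing 10 mM MgCl2, Sfp (15 nM) modified BHQ-2-YbbR (12.5 uM) using rhodamine-CoA (5 uM). Two reads 30 minutes apart at 525/598 nm yielded each well's rate.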
VDR inh: inhibitors of human vitamin D receptor | P11473 | VDR-SRC2-3 peptide fluorescence polarization, 2 h | Potency, µM, hits mostly inhibitors | 400,000 compounds, 0.93% hits | AID 504847
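Inhibition of the VDR/SRC2-3 peptide interaction is quantified by fluorescence polarization. Compounds (23 nl, pintool) incubate with the reagents for 2 hours at ambient room temperature.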
TrxR1 inh: rat TrxR1 inhibition. O89049. recombinant rTrxR1, NADPH fluorescence consumption, selenite substrate. Potency, µM (top dose mostly 114 µM), usual class: inhibitors. 390,000 compounds, 1% hits. AID 588453; further: nearly all actives have a fitted effect of over 65% in size
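Rat TrxR1 (90 nM in the dispensed reagent) was pre-reduced with 400 uM NADPH for 5 min at room temperature, then incubated with compound for 15 min. After 400 uM selenite was added, NADPH fluorescence (Ex 340/Em 450 nm) was followed for 8 min.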
Numbers stand for hits; [ ] = another dose, or the depositor's remark. The call rests on the fitted dose curve; in most records, active means well fitted curve in the direction sought with a large enough effect; inconclusive means small, poorly fitted or top-dose-only effect, or another doubt; inactive means no such curve, though single readings can be large; an effect the other way counts as inactive or inconclusive.

What do the screens show for `COc1ccc(S(=O)(=O)N2CCOCC2)cc1NC(=O)CSc1nnc(C2CC2)n1N`?
TrxR1 substrate: inactive; GCN5L2 inh: inactive; GLS inh: inactive; Sfp inh: inactive; VDR inh: inactive; TrxR1 inh: inactive

What do the screens show for `c1cc(CNc2ccc(N3CCOCC3)cc2)ccn1`?
TrxR1 substrate: inactive; GCN5L2 inh: inactive[0.501 µM]; GLS inh: inactive; Sfp inh: 50.1µM; VDR inh: inconclusive; TrxR1 inh: inactive

Results for COC(=O)C1=C(C)N(c2ccc(F)c(Cl)c2)C(=O)C1 ?
TrxR1 substrate: inactive; GCN5L2 inh: inactive; GLS inh: inactive; Sfp inh: inconclusive; VDR inh: inactive; TrxR1 inh: 14µM

How did O=C(O)c1ccc(NC2=C/C(=N/S(=O)(=O)c3ccccc3)c3ccccc3C2=O)cc1 do in these assays?
TrxR1 substrate: inactive; GCN5L2 inh: inactive; GLS inh: inactive; Sfp inh: inactive; VDR inh: inconclusive; TrxR1 inh: inconclusive

Results for C=CCOC(=O)C(C#N)c1nc2ccccc2nc1N1CCN(Cc2ccc3c(c2)OCO3)CC1 (stereo not drawn) ?
TrxR1 substrate: inactive; GCN5L2 inh: inactive; GLS inh: inactive; Sfp inh: inactive; VDR inh: inactive; TrxR1 inh: inactive

Results for Cc1oc(-c2cccs2)nc1CS(=O)CC(=O)NCCc1ccccc1 (stereo not drawn) ?
TrxR1 substrate: inactive; GCN5L2 inh: inactive; GLS inh: inactive; Sfp inh: inactive; VDR inh: inconclusive; TrxR1 inh: 5.6µM

What do the screens show for `Cc1ccc(OCc2ccc(C(=O)O)o2)cc1C`?
TrxR1 substrate: inactive; GCN5L2 inh: inactive; GLS inh: inactive; Sfp inh: inactive; VDR inh: inactive; TrxR1 inh: inactive

How did CCCCCCCCC1=NCCc2c1[nH]c1ccccc21 do in these assays?
TrxR1 substrate: inactive; GCN5L2 inh: inactive; GLS inh: inactive; Sfp inh: 56.2µM; VDR inh: inconclusive; TrxR1 inh: inactive

Results for CC(=O)Nc1nc(-c2ccc3c(c2)CCN3S(C)(=O)=O)cs1 ?
TrxR1 substrate: inactive; GCN5L2 inh: inactive; GLS inh: inactive; Sfp inh: 56µM; VDR inh: inactive; TrxR1 inh: inactive

How did O=S(=O)(O)c1cc(O)c2c(N=Nc3ccc(Nc4ccccc4)c4c(S(=O)(=O)O)cccc34)cc(S(=O)(=O)O)cc2c1 do in these assays?
GCN5L2 inh: 12.6µM; GLS inh: inactive; Sfp inh: inactive; VDR inh: 39.8µM

Results for O=c1c(-c2ccc3c(c2)OCCO3)coc2cc(O)cc(O)c12 ?
TrxR1 substrate: inactive; GCN5L2 inh: inconclusive; GLS inh: inactive; Sfp inh: 20µM; VDR inh: inactive; TrxR1 inh: inactive

How did COc1ccc(S(=O)(=O)N2CCN3CCCC3C2)cc1 (stereo not drawn) do in these assays?
TrxR1 substrate: inactive; GCN5L2 inh: inactive; GLS inh: inactive; Sfp inh: inactive; VDR inh: inactive; TrxR1 inh: inactive

How did O=C(CNC(=O)c1ccc(Br)o1)NC1CCCCCC1 do in these assays?
TrxR1 substrate: inactive; GCN5L2 inh: inactive; GLS inh: inactive; VDR inh: inactive; TrxR1 inh: inactive

Results for C#CCOC(=O)/C(=C/C=C/c1ccccc1)NC(=O)c1ccccc1 ?
TrxR1 substrate: inactive; GCN5L2 inh: inactive; GLS inh: inactive; Sfp inh: inactive; VDR inh: inactive; TrxR1 inh: inactive

Results for COC(=O)c1sccc1NC(=S)N1CCCCC1 ?
TrxR1 substrate: inactive; GCN5L2 inh: inactive; GLS inh: inactive; Sfp inh: inactive; VDR inh: inactive; TrxR1 inh: inactive

What do the screens show for `COC(=O)C1=C(C)OC(N)=C(C#N)C1c1ccco1` (stereo not drawn)?
TrxR1 substrate: inactive; GCN5L2 inh: inactive; GLS inh: inactive; Sfp inh: inactive; VDR inh: inactive; TrxR1 inh: inactive

How did CCNS(=O)(=O)c1c(C)cc(C)c(N(C)S(=O)(=O)c2ccccc2)c1C do in these assays?
TrxR1 substrate: inactive; GCN5L2 inh: inactive; GLS inh: inactive; Sfp inh: inactive; VDR inh: inactive; TrxR1 inh: inactive

How did O=C(O)CSc1cccc2cccc(C(=O)O)c12 do in these assays?
TrxR1 substrate: inactive; GCN5L2 inh: inconclusive; GLS inh: inactive; Sfp inh: inactive; VDR inh: inactive; TrxR1 inh: inactive

What do the screens show for `O=C(CN(CCc1ccccc1)C(=O)Cn1nnc(-c2cccs2)n1)NCc1ccco1`?
TrxR1 substrate: inactive; GCN5L2 inh: inactive; GLS inh: inactive; Sfp inh: inactive; VDR inh: inactive; TrxR1 inh: 50.1µM

How did Oc1ccc(/C=N/N2CCCCC2)c(O)c1 do in these assays?
TrxR1 substrate: inactive; GCN5L2 inh: inactive; GLS inh: 6.3µM; Sfp inh: inactive; VDR inh: inactive; TrxR1 inh: inactive

How did COc1ccc(OC)c(-c2csc(NC(=O)Cc3ccc(F)cc3)n2)c1 do in these assays?
TrxR1 substrate: inactive; GCN5L2 inh: inactive; GLS inh: inactive; Sfp inh: inactive; VDR inh: inactive; TrxR1 inh: inactive

Results for Cc1cccc[n+]1C1C(c2ccccc2)C(C#N)=C(C(=C=[N-])C#N)NC1(O)C1CC1 (stereo not drawn) ?
TrxR1 substrate: inactive; GCN5L2 inh: inactive; GLS inh: inactive; Sfp inh: inactive; VDR inh: inactive; TrxR1 inh: inactive

How did Cc1ccc(Oc2nc3ccccn3c(=O)c2/C=C(\C#N)C(=O)NC2CCS(=O)(=O)C2)cc1 (stereo not drawn) do in these assays?
TrxR1 substrate: inactive; GCN5L2 inh: inactive; GLS inh: inactive; Sfp inh: inactive; VDR inh: 79µM; TrxR1 inh: inactive

What do the screens show for `O=C(c1cccs1)N(Cc1ccccn1)Cc1ccco1`?
TrxR1 substrate: inactive; GCN5L2 inh: inactive; GLS inh: inactive; Sfp inh: 79.4µM; VDR inh: inactive; TrxR1 inh: inactive

Results for Cc1ccc(S(=O)(=O)Oc2ccc(/C=N/N=C3/NC(=O)C(CC(=O)O)S3)cc2)cc1 (stereo not drawn) ?
TrxR1 substrate: inactive; GCN5L2 inh: inactive; GLS inh: inactive; Sfp inh: inactive; VDR inh: inactive; TrxR1 inh: inactive

How did O=C(NCCCCNC(=O)c1ccccn1)c1ccccn1 do in these assays?
TrxR1 substrate: inactive; GCN5L2 inh: inactive; GLS inh: inactive; Sfp inh: 79µM; VDR inh: inactive; TrxR1 inh: inactive
